HT1080 IDH1KD tx: HT-1080 IDH1 knockdown cell toxicity (counter line); HT-1080 IDH1 knockdown viability, ATP luminescence, 48 h; Potency, µM (highest dose often 46.1 µM), hits mostly cytotoxic; 360,000 compounds, 2% hits
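IDH1KD HT-1080 cells, 750/well, RPMI + 5% FBS; compound pinned after 2 h settling; 48 h, 37 °C; CellTiter-Glo luminescence; % activity normalised to DMSO and no-cell wells; curves fitted, classed by r2 and efficacy.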
DT40 TDP1 no CPT: qHTS for Inhibitors of human tyrosyl-DNA phosphodiesterase 1 (TDP1): qHTS in cells in absence of CPT | DT40 Tdp1-/- hTDP1 cells, no CPT, ATP luminescence, 48 h | Potency, µM (series often up to 46.2 µM), actives largely listed as inhibitors | 420,000 compounds, 15% hits | AID 686978, 2013; further: nearly all actives have a fitted effect of over 55% in size
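Luminescent ATP content (CellTiter-Glo) served as the growth readout. Knockout chicken DT40 cells expressing human TDP1 were exposed to compounds without camptothecin for a minimum 48 hr at 37 °C.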
TDP1 cell CPT: DT40-hTDP1 cell growth loss with CPT; chicken DT40 Tdp1-/-;hTDP1 cells + 20 nM CPT, ATP luminescence, 48 h; Potency, µM (top dose mostly 46.2 µM), most hits filed as inhibitors; 420,000 compounds, 12% hits; further: nearly all actives have a fitted effect of over 55% in size
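Cell growth measured by CellTiter-Glo luminescence after a minimum 48 h, 37 C compound exposure with 20 nM CPT in Tdp1-knockout DT40 cells stably expressing hTDP1, seeded 400/well; qHTS titration format.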
ALOX12 inh: inhibitors of human 12S-lipoxygenase ALOX12; Potency, µM (titrated, usually from 108 µM), most hits filed as inhibitors; purified 12hLO, xylenol orange hydroperoxide absorbance; AID 1671190; P18054; 580,000 compounds, 1.1% hits
Target sequence (P18054 whole entry, looked up): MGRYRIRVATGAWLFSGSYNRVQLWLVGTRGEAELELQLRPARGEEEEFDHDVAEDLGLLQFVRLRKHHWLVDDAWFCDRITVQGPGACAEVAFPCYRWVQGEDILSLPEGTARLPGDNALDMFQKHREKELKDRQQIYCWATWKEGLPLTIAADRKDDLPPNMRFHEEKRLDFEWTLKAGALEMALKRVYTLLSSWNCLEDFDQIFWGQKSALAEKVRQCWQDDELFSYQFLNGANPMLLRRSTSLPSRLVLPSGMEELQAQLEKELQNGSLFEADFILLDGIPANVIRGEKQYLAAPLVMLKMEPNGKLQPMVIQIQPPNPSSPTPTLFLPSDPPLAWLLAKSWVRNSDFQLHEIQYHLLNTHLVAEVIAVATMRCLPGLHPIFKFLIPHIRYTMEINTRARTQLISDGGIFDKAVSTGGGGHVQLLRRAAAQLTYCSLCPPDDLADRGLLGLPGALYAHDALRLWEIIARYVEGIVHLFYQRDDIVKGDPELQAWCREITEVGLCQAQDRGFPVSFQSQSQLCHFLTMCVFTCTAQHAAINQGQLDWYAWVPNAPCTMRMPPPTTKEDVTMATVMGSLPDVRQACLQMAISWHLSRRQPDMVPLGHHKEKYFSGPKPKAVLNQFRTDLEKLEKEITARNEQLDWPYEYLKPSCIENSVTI
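Hydroperoxide product was detected by ferrous iron/xylenol orange as the 573 to 405 nm absorbance ratio. Arachidonic acid at 40 uM (final) was turned over for 30 min at room temperature by 150 nM human 12hLO, pH 7.0 Hepes buffer, after 15 min compound preincubation.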
HT1080-NT tox: kills 2HG-producing HT-1080-NT fibrosarcoma cells; HT-1080-NT fibrosarcoma viability, CellTiter-Glo ATP luminescence, 48 h; AID 686970; Potency, µM (doses to about 46.1 µM), hits mostly cytotoxic; 360,000 compounds, 1.6% hits;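 further: NT is the 2HG producing partner of a matched IDH1 knockdown line; nearly all actives have a fitted effect of over 55% in size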
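Viability of the 2HG-overproducing fibrosarcoma line after 48 hours of compound exposure at 37 degrees C was determined by luminescence with CellTiter-Glo, and concentration-effect curves were then fitted and categorized.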
IL-1B inflam inh: inhibitors of inflammasome signaling (IL-1 beta secretion); THP-1 LPS/ATP IL-1B secretion, AlphaLISA, 16 h; hits give low values; 360,000 compounds, 4.7% hits; AID 743279; activity change, % at 57.5 µM; in the data active means activity change below about -50%; inconclusive means mostly about -30% to -49%
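Secreted IL-1B measured by AlphaLISA bead assay after 16 h compound exposure of THP-1 cells; compounds (final up to 57.5 uM) added 1 h before LPS (250 ng/mL) and ATP (1.25 mM) stimulation; lower signal means less secretion.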
Numbers stand for hits; [ ] = another dose, or the depositor's remark. The entries come from a sample that favours hits as a whole. Unless noted, the call rests on the fitted dose curve; in most records, active means well fitted curve in the direction sought with a large enough effect; inconclusive means small, poorly fitted or top-dose-only effect, or another doubt; inactive means no such curve, though single readings can be large; an effect the other way counts as inactive or inconclusive.

`COc1ccccc1CC(=O)Nc1ccc2c(N3CCCCC3)ncnc2c1` gave ALOX12 inh inactive.
Clc1ccccc1OCCN1CCC(Cc2ccccc2)CC1 was read as HT1080 IDH1KD tx inactive, DT40 TDP1 no CPT inconclusive, TDP1 cell CPT inconclusive, ALOX12 inh inconclusive, HT1080-NT tox inactive and IL-1B inflam inh inconclusive.
For Fc1ccc(-n2[nH]nnc2=S)cc1N1CCCC1 the results were HT1080 IDH1KD tx inconclusive, DT40 TDP1 no CPT inactive, TDP1 cell CPT inactive, ALOX12 inh 8.9µM, HT1080-NT tox inactive and IL-1B inflam inh inactive.
For COc1ccc(/C=C\C(=O)c2c(O)ccc3c(C)cc(=O)oc23)cc1 the results were HT1080 IDH1KD tx inconclusive, DT40 TDP1 no CPT 23.1µM, TDP1 cell CPT inactive, ALOX12 inh inactive, HT1080-NT tox inconclusive and IL-1B inflam inh inactive.
`CNC(=S)N1CCN(c2nc(-c3ccc(Cl)cc3)cs2)CC1` gave HT1080 IDH1KD tx inactive, DT40 TDP1 no CPT 21µM, TDP1 cell CPT inconclusive, ALOX12 inh inactive, HT1080-NT tox inactive and IL-1B inflam inh -57.
`O=[N+]([O-])c1cccc(OCCN2CCC(Cc3ccccc3)CC2)c1` gave HT1080 IDH1KD tx inconclusive, DT40 TDP1 no CPT inconclusive, TDP1 cell CPT inconclusive, ALOX12 inh 0.63µM, HT1080-NT tox inconclusive and IL-1B inflam inh -66.
For CC(C)(C)c1ccc(OCC(=O)NNC(=S)NC(=O)c2ccco2)c(Br)c1 the results were HT1080 IDH1KD tx inactive, DT40 TDP1 no CPT 10.3µM, TDP1 cell CPT 20.6µM, ALOX12 inh inconclusive, HT1080-NT tox inactive and IL-1B inflam inh inactive.
Screening O=C(Cn1c(-c2ccccc2)cc2ccccc21)N1CCN(CCN2CCCC2)CC1 returned ALOX12 inh inactive.
`c1coc(CNc2nc(NCc3ccco3)c3ccccc3n2)c1` gave DT40 TDP1 no CPT 12.6µM and TDP1 cell CPT 11.2µM.
Cc1cccc(NS(=O)(=O)c2ccc3c(c2)CCN3C(=O)C2CC2)c1C was read as DT40 TDP1 no CPT 23µM, TDP1 cell CPT 21µM and ALOX12 inh inactive.
For COc1ccc2c(c1)C(=O)C(=O)N2CC1COc2ccccc2O1 (configuration not stated) the results were HT1080 IDH1KD tx inactive, DT40 TDP1 no CPT 0.581µM, TDP1 cell CPT 1.03µM, ALOX12 inh inactive, HT1080-NT tox inconclusive and IL-1B inflam inh inactive.
For CC1CCC(NC(=O)c2ccc3c(c2)N(Cc2cccc(Cl)c2)C(=O)c2ccccc2S3=O)CC1 (configuration not stated) the results were DT40 TDP1 no CPT inactive, TDP1 cell CPT inactive and ALOX12 inh inactive.
For COc1cccc(-c2nc3cc(NC(=O)c4ccc(C)c([N+](=O)[O-])c4)ccc3o2)c1 the results were ALOX12 inh 45µM.
For Cc1nnc(NC(=O)c2ccc3c(ccn3C)c2)s1 the results were ALOX12 inh inactive.
For CC1CCN(CCCNC(=O)CCc2nnc3n(CCc4ccccc4)c(=O)c4ccccc4n23)CC1 the results were HT1080 IDH1KD tx inactive, DT40 TDP1 no CPT 16.4µM, TDP1 cell CPT inconclusive, ALOX12 inh inactive, HT1080-NT tox inactive and IL-1B inflam inh inconclusive.
CC(=O)Nc1ccc([N+](=O)[O-])cn1 was read as HT1080 IDH1KD tx inactive, DT40 TDP1 no CPT inactive, TDP1 cell CPT inactive, ALOX12 inh inactive, HT1080-NT tox inactive and IL-1B inflam inh inactive.
Screening COCCCNC(=O)CSc1nc2ccccc2c(=O)n1Cc1ccc2c(c1)OCO2 returned HT1080 IDH1KD tx inactive, DT40 TDP1 no CPT inactive, TDP1 cell CPT inactive, ALOX12 inh inactive, HT1080-NT tox inactive and IL-1B inflam inh inactive.
Screening Cc1ccc(Cl)cc1N1CCN(Cc2nc3c([nH]2)c(=O)[nH]c(=O)n3C)CC1 returned ALOX12 inh inactive.
C/C=C/c1ccc(OCCCCN2CCN(CC)CC2)c(OC)c1 was read as HT1080 IDH1KD tx inactive, DT40 TDP1 no CPT 29µM, TDP1 cell CPT inconclusive, ALOX12 inh inconclusive, HT1080-NT tox inactive and IL-1B inflam inh inactive.
For NC(=O)Cn1c(-c2nonc2N)nc2ccccc21 the results were HT1080 IDH1KD tx inactive, DT40 TDP1 no CPT inactive, TDP1 cell CPT inactive, ALOX12 inh inactive, HT1080-NT tox inactive and IL-1B inflam inh inactive.
`COc1ccc(OC)c(-c2cc(C(=O)N3CCN(c4ccccc4)CC3)no2)c1` gave HT1080 IDH1KD tx inactive, DT40 TDP1 no CPT 21µM, TDP1 cell CPT inconclusive, ALOX12 inh inactive, HT1080-NT tox inactive and IL-1B inflam inh inactive.
For Cc1cc([N+](=O)[O-])ccc1NCc1ccc2ccccc2c1 the results were HT1080 IDH1KD tx inactive, DT40 TDP1 no CPT 18µM, TDP1 cell CPT inconclusive, ALOX12 inh inactive, HT1080-NT tox inactive and IL-1B inflam inh inactive.
Screening O=C(CCc1ncc(-c2ccc(F)cc2)o1)Nc1ccccc1 returned ALOX12 inh inactive.
Screening Cc1cc(C(=O)NNc2ccc(C)c(C)c2)no1 returned HT1080 IDH1KD tx 23µM, DT40 TDP1 no CPT inactive, TDP1 cell CPT inactive, ALOX12 inh inactive, HT1080-NT tox inconclusive and IL-1B inflam inh inactive.
Screening CC(C)c1ccc(/C=N/NC(=O)c2cccc(Cl)c2)cc1 returned HT1080 IDH1KD tx 21µM, DT40 TDP1 no CPT 5.8µM, TDP1 cell CPT 10µM, ALOX12 inh inactive, HT1080-NT tox 23µM and IL-1B inflam inh inactive.
`Cc1nn(-c2ccccc2)c2sc(C(=O)OC3CCOC3=O)cc12` (configuration not stated) gave HT1080 IDH1KD tx inactive, DT40 TDP1 no CPT inactive, TDP1 cell CPT inactive, ALOX12 inh inactive, HT1080-NT tox inactive and IL-1B inflam inh inactive.
For O=C(c1ccc2c(c1)CCN2S(=O)(=O)c1ccc(Cl)cc1)N1CCN(c2ccccc2F)CC1 the results were DT40 TDP1 no CPT 16.4µM, TDP1 cell CPT 20.6µM and ALOX12 inh inactive.
For CCc1cccc(CC)c1NC(=O)Cn1nnc2sc3c(c2c1=O)CCCC3 the results were DT40 TDP1 no CPT 8.2µM, TDP1 cell CPT inconclusive and ALOX12 inh inactive.
`O=C1NC[C@H](CCCCN2C[C@H](Cc3ccccc3)N(Cc3ccccc3)C(=O)C2=O)N(CCC2CCCCC2)C1=O` gave HT1080 IDH1KD tx inactive, DT40 TDP1 no CPT 18µM, TDP1 cell CPT inactive, ALOX12 inh inconclusive, HT1080-NT tox inactive and IL-1B inflam inh inactive.
COCCCNC(=O)Cn1c(=O)n(Cc2ccc(F)cc2)c(=O)c2sccc21 was read as HT1080 IDH1KD tx inactive, DT40 TDP1 no CPT inactive, TDP1 cell CPT inactive, HT1080-NT tox inactive and IL-1B inflam inh inactive.
`COc1ccc(C2C=C(c3ccccc3)Nc3nc(NC(=O)c4cccc([N+](=O)[O-])c4)nn32)cc1` (configuration not stated) gave DT40 TDP1 no CPT inconclusive, TDP1 cell CPT inconclusive and ALOX12 inh inactive.

Compound activity: PubChem BioAssay, National Center for Advancing Translational Sciences (NCATS)
